TDP1 cell CPT – growth inhibition of DT40 Tdp1-/-;hTDP1 cells with camptothecin (screen for TDP1 inhibitors). AID 686979. chicken DT40 Tdp1-/-;hTDP1 cells + 20 nM CPT, ATP luminescence, 48 h. Potency, µM (top dose mostly 46.2 µM), actives largely listed as inhibitors. 420,000 compounds, 12% hits; note: nearly all actives have a fitted effect of over 55% in size
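Chicken DT40 Tdp1-/- cells stably complemented with human TDP1 were seeded at 400 cells/well in medium containing 20 nM camptothecin, exposed to pin-transferred compounds, and grown at 37 °C for at least 48 hr. Viability was read as ATP luminescence.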
HT1080-NT tox – kills 2HG-producing HT-1080-NT fibrosarcoma cells. Potency, µM (series often up to 46.1 µM), most hits filed as cytotoxic. HT-1080-NT fibrosarcoma viability, CellTiter-Glo ATP luminescence, 48 h. 360,000 compounds, 1.6% hits;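 note: NT is the 2HG producing partner of a matched IDH1 knockdown line; nearly all actives have a fitted effect of over 55% in size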
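Luminescent CellTiter-Glo readout after 48 hours of compound exposure at 37 degrees C defined viability of HT-1080-NT cells. Activity was normalized to DMSO wells and cell-free media wells; concentration-response curves were fitted and assigned curve classes.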
12-LOX inh – inhibitors of human 12S-lipoxygenase ALOX12. purified 12hLO, xylenol orange hydroperoxide absorbance. Potency, µM (doses to about 108 µM), actives largely listed as inhibitors. 580,000 compounds, 1.1% hits. AID 1671190
Target sequence (P18054 whole entry, looked up): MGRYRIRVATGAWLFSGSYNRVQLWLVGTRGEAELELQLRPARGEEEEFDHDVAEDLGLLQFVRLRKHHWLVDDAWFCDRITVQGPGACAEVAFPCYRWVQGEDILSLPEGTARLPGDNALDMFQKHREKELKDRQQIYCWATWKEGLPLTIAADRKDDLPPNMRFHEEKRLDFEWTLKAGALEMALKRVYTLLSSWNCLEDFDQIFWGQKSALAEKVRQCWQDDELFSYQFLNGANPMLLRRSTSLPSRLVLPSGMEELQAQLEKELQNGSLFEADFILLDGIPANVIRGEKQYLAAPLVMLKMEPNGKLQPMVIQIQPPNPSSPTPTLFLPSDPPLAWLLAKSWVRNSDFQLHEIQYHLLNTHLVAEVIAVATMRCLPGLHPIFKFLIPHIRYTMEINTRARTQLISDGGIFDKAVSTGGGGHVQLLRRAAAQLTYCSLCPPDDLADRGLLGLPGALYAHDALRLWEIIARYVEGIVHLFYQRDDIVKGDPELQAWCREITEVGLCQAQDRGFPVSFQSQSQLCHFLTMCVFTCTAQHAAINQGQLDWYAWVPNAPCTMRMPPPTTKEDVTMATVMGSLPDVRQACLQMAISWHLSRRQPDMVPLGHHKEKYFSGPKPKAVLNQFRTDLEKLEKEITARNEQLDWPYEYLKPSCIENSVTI
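Hydroperoxide product was detected by ferrous iron/xylenol orange as the 573 to 405 nm absorbance ratio. Arachidonic acid at 40 uM (final) was turned over for 30 min at room temperature by 150 nM human 12hLO, pH 7.0 Hepes buffer, after 15 min compound preincubation.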
HT1080 IDH1KD tx – toxicity to HT-1080 IDH1 knockdown cells (counter line); HT-1080 IDH1 knockdown viability, ATP luminescence, 48 h; Potency, µM (top dose mostly 46.1 µM), actives largely listed as cytotoxic; 360,000 compounds, 2% hits; AID 686971
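Viability of IDH1-knockdown HT-1080 fibrosarcoma cells was assessed by CellTiter-Glo after 48 h at 37 °C with titrated compound; concentration-effect curves were classified by fit quality and response size.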
IL-1B inflam inh – blocks inflammasome-driven IL-1 beta release; THP-1 LPS/ATP IL-1B secretion, AlphaLISA, 16 h; hits give low values; activity change, % at 57.5 µM; 360,000 compounds, 4.7% hits; in the data active = activity change below about -50%; inconclusive = mostly about -30% to -49%
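THP-1 cells pretreated 1 hr with compounds (up to 57.5 uM final), then stimulated with LPS (250 ng/mL final) plus ATP (1.25 mM final); secreted IL-1B measured by AlphaLISA after 16 hr, decreased signal indicating inhibition.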
DT40 TDP1 no CPT – qHTS for Inhibitors of human tyrosyl-DNA phosphodiesterase 1 (TDP1): qHTS in cells in absence of CPT; DT40 Tdp1-/- hTDP1 cells, no CPT, ATP luminescence, 48 h; Potency, µM (doses to about 46.2 µM), hits mostly inhibitors; 420,000 compounds, 15% hits; AID 686978, 2013; note: nearly all actives have a fitted effect of over 55% in size
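Seeded 400 DT40-hTDP1 cells/well (vehicle DMSO, no 20 nM CPT); pinned compounds; ≥48 hr at 37 °C; CellTiter-Glo luminescence as viability measure.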
Of the large screens only hits and unclear results are named; the others gave an inactive call. Only a selection was taken, and hits are over-represented in it overall. Unless noted, calls come from the whole dose curve; as a rule, active = well fitted curve in the direction sought with a large enough effect; inconclusive = small, poorly fitted or top-dose-only effect, or another doubt; inactive = no such curve, though single readings can be large; an effect the other way counts as inactive or inconclusive.

Cc1cc(NC(=O)c2ccc(CN3CC[C@H](O)C3)cc2)ccc1F	none (no result: TDP1 cell CPT, HT1080-NT tox, HT1080 IDH1KD tx, IL-1B inflam inh, DT40 TDP1 no CPT)
CCCn1ncc2c(Nc3ccc(C)c(C)c3)ncnc21	TDP1 cell CPT inconclusive, IL-1B inflam inh -64, DT40 TDP1 no CPT inconclusive
C/C(=N/NC(=O)c1ccccc1)c1cccs1	none (no result: TDP1 cell CPT, HT1080-NT tox, HT1080 IDH1KD tx, IL-1B inflam inh, DT40 TDP1 no CPT)
C/C(CC(=O)Nc1ccc(Cl)c(C(F)(F)F)c1)=N\NC(=O)c1cnccn1	TDP1 cell CPT inconclusive, HT1080-NT tox inconclusive, HT1080 IDH1KD tx inconclusive, IL-1B inflam inh -71.7
Cc1cnc(NC(=O)CCOc2cccc(Br)c2)s1	none (no result: TDP1 cell CPT, HT1080-NT tox, HT1080 IDH1KD tx, IL-1B inflam inh, DT40 TDP1 no CPT)
COc1ccc(CCNC(=O)c2nnn(CC(=O)Nc3cccc(F)c3)c2N)cc1OC	IL-1B inflam inh -98.2
O=C(Nc1ccc2oc(C3CC3)nc2c1)c1ccc(=O)[nH]c1	none (no result: TDP1 cell CPT, HT1080-NT tox, HT1080 IDH1KD tx, IL-1B inflam inh, DT40 TDP1 no CPT)
CCCCN1CCc2c([nH]c3c(C)cccc23)C1=O	TDP1 cell CPT 29µM, 12-LOX inh inconclusive, DT40 TDP1 no CPT inconclusive
CCOc1ccccc1N(CC)C(=O)Cn1nc(Cc2ccncc2)c2ccccc2c1=O	none (no result: TDP1 cell CPT, HT1080-NT tox, HT1080 IDH1KD tx, IL-1B inflam inh, DT40 TDP1 no CPT)
CC(C)(C)OC(=O)NCCCC[C@H](NC(=O)c1nc[nH]c1C(=O)N1CCN(C(=O)OC(C)(C)C)CC1)C(=O)OC(C)(C)C	TDP1 cell CPT inconclusive, DT40 TDP1 no CPT 23µM
O=C(CCN1CCN(Cc2ccccc2)CC1)Nc1cccc(Br)c1	TDP1 cell CPT 16µM, DT40 TDP1 no CPT 16µM
CCc1ccc(CNC(=O)C2CCN(S(=O)(=O)N3CCC(C)CC3)CC2)cc1	TDP1 cell CPT inconclusive, DT40 TDP1 no CPT 26µM
CCC(C)c1ccc(NC(=O)CCc2ncc(-c3ccccc3F)o2)cc1 (stereo not drawn)	none (no result: TDP1 cell CPT, HT1080-NT tox, HT1080 IDH1KD tx, IL-1B inflam inh, DT40 TDP1 no CPT)
N=c1n(CCO)c2ccccc2n1CCOc1ccc(Cl)cc1Cl	TDP1 cell CPT 6.5µM, HT1080-NT tox 21µM, 12-LOX inh inconclusive, HT1080 IDH1KD tx inconclusive, IL-1B inflam inh -102, DT40 TDP1 no CPT 5.8µM
COc1ccc(N2CCN(C(=O)c3ccc(CNS(=O)(=O)c4cccc(OC)c4)cc3)CC2)cc1	TDP1 cell CPT 9.2µM, HT1080 IDH1KD tx inconclusive, IL-1B inflam inh -84, DT40 TDP1 no CPT 23µM
COc1ccccc1N(C)S(=O)(=O)c1ccc(Cl)c(C(=O)OCc2c(C)noc2C)c1	TDP1 cell CPT inconclusive, IL-1B inflam inh inconclusive, DT40 TDP1 no CPT 23.1µM
Cc1sc2c(c1C)CN(C(C)C)CN2C(=O)c1ccccc1	12-LOX inh 6.31µM (no result: TDP1 cell CPT, HT1080-NT tox, HT1080 IDH1KD tx, IL-1B inflam inh, DT40 TDP1 no CPT)
COc1cccc(C(=O)N2CCC(c3nc4ccccc4s3)CC2)c1	TDP1 cell CPT inconclusive, DT40 TDP1 no CPT inconclusive (no result: HT1080-NT tox, HT1080 IDH1KD tx, IL-1B inflam inh)
COc1ccccc1N1CCN(C(=O)c2ccccc2N(C)S(=O)(=O)c2ccc(C)cc2)CC1	TDP1 cell CPT inconclusive, DT40 TDP1 no CPT 16.4µM
O=[N+]([O-])c1ccc(-c2nc(Cl)c3c(n2)CCCC3)o1	TDP1 cell CPT 9.2µM, HT1080 IDH1KD tx inconclusive, IL-1B inflam inh -94, DT40 TDP1 no CPT 16µM
O=C(CNC(=O)c1ccccc1Cl)N/N=C/c1ccc([N+](=O)[O-])s1	TDP1 cell CPT 20.6µM, HT1080-NT tox inconclusive, HT1080 IDH1KD tx 23.1µM, IL-1B inflam inh -55.6, DT40 TDP1 no CPT 20.6µM
O=C(NCc1cccnc1)C1CCN(S(=O)(=O)c2cc(Cl)ccc2Cl)CC1	TDP1 cell CPT 7.3µM, DT40 TDP1 no CPT inconclusive
O=C(N/N=C/c1cccs1)c1cccc(NC(=O)c2ccc(Cl)cc2)c1	none (no result: TDP1 cell CPT, HT1080-NT tox, HT1080 IDH1KD tx, IL-1B inflam inh, DT40 TDP1 no CPT)
